# Data published in PubChem BioAssay (NCI).
# Compounds without any hit were thinned out: in the full panel of roughly 83,000, 20% have a hit.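 Results are percent growth after 48 hours of single-concentration exposure. 100 means growth as in untreated cells, lower positive values show inhibition; negative values down to -100 show cell death.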 Unmarked numbers belong to inactive results. Active and inactive are the calls of the source. Rule for the calls: active = growth percent below 10; inactive = the rest.
# System: K-562 leukemia
# Experiment: NCI-60 one-dose screen, 48 h (100 = growth as untreated, 0 = no growth, -100 = all killed)
# Settings: 10 µM
row,SMILES,growth
1,COc1cc(C2CC(=O)Nc3c2c(C)nn3-c2nc3ccccc3[nH]2)cc(OC)c1O (stereo not drawn),75.7%
2,CCCCC(CC#N)(CCC)CCC,101%
3,COc1cc(C)c2sc3ccccc3c(=O)c2c1NCCN(C)C,-1.18% (active)
4,O=C(CCl)N1c2ccccc2Sc2ccc3ccccc3c21,-0.331% (active)
5,CCOC(=O)Nc1ccc2c(c1)C(=O)N(CC)c1ccccc1O2,8.79% (active)
6,COc1ccc(/C=C(\c2cc(OC)c(OC)c(OC)c2)c2nnc(-c3cccs3)o2)cc1,89.5%
7,COc1ccc(-c2cc(/C=C/C(=O)c3ccc(N)cc3)[nH]n2)cc1OC,24.4%
8,CCCCCCCCCCSC(=N)N (tested in a mixture with another compound),9.73% (active)
9,CC(=O)CS(C)(=O)=O,102%
10,Nc1ccc2c(c1)Cc1cc(N)c(Cl)cc1-2,104%
11,CCOC(=O)c1cc(-c2ccccc2)nc(N)n1,104%
12,CCCOCC(O)CNCCN (stereo not drawn),99.3%
13,O=C(Nc1ccc(OCc2nnc(-c3ccccc3)o2)c(F)c1)Nc1ccc(Cl)c(Cl)c1,34.4%
14,Cc1[nH]nc2c(=S)[nH]c(=O)[nH]c12,105%
15,CCC(OC(=O)CC(C)C)c1ccccc1 (stereo not drawn),99.6%
16,C/C=C\COc1cc(C)c(Cl)cc1Cl,114%
17,CC(=O)N(O)c1ccc(/C=C/c2ccccc2)cc1,73.3%
18,CCOC(=O)c1c(C(F)(F)F)n([O-])c2ccc(OC)cc2[n+]1=O,2.01% (active)
19,NCCNc1ccc2cc(-c3nc4ccccc4[nH]3)c(=O)oc2c1,81.3%

row,SMILES,growth
1,Nc1ccc(Sc2ccc3c4c2cccc4c(=O)n2c4ccccc4nc32)cc1,60.3%
2,COc1cccc(C(=O)NNc2nc(N3CCOCC3)nc(N3CCN(C(c4ccccc4)c4ccccc4)CC3)n2)c1,63.5%
3,C=CCN1C(=O)/C(=C\c2ccc3c(c2)CCC3)SC1=S,103%
4,COc1cccc(-c2nnc(COc3ccc(-c4nc5ccc(C)cc5[nH]4)cc3OC)o2)c1,13.5%
5,CNC(=O)c1cc(Oc2ccc(NC(=O)Nc3ccc(Cl)c(C(C)(C)C)c3)c(F)c2)ccn1,19%
6,CC(=O)/C(=C\c1ccc(Cl)cc1)c1ccccc1,8.97% (active)
7,Cc1cc(C)c(C(=O)OC(C)CNC2CCCCC2)c(C)c1 (stereo not drawn),81.2%
8,CC(=O)Oc1ccc(C2=Cc3ccc(OC(C)=O)cc3OC2C)cc1 (stereo not drawn),28.4%
9,CC(=O)Nc1nc(C)c(C(=O)NNC=O)s1,54.8%
10,CCCCC(=O)N(c1ccc(Nc2c3ccccc3nc3cc([N+](=O)[O-])ccc23)cc1)S(C)(=O)=O,64.3%
11,O=C1/C(=C/c2ccc(O)cc2O)N=C2SCCCN12,92.5%
12,Cc1ccc2c(c1)-c1cc(C)nn1-c1ccc(C#N)cc1O2,19.7%
13,O=C(c1ccc(Cl)cc1)c1no[n+]([O-])c1C(=O)c1ccc(Cl)cc1,5.95% (active)
14,Nc1nsc(C(=O)c2ccc(O)cc2)n1,107%
15,COc1ccc(C2=Cc3ccc(OC(C)=O)cc3OC2)cc1,72.3%
16,Cc1nc2cc(-n3c(-c4ccc(F)cc4)nc4ccccc4c3=O)ccc2n1Cc1ccccc1,8.27% (active)
17,Cc1nnc2c3nnc(-c4ccc(Cl)cc4)n3c3ccccc3n12,90%
18,Cc1cc(C)c2c(Nc3ncnc4c3sc3nc(C)cc(C)c34)n[nH]c2n1,93.2%
19,CCCCNC(=O)Oc1ccc(/C(=C(\C)c2ccc(OC)cc2)c2ccc(OCCN3CCCCC3)cc2)cc1,-0.634% (active)
